Only some compounds are listed: those with a hit (about 2.4% of all), similar ones and a draw of the others.
BRCT PPI red: qHTS Assay for Inhibitors of BRCT-Phosphoprotein Interaction (Red Fluorophore) | Breast cancer type 1 susceptibility protein (Homo sapiens), P38398 | BRCT-phosphopeptide binding, red fluorescence polarization | Potency, µM (titrated, usually from 76.9 µM), most hits filed as inhibitors | actives 0.03% (n = 75,000)
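Fluorescence polarization: 100 nM His-tagged BRCA1 BRCT with 100 nM TAMRA-labelled phospho-BACH1 decapeptide, phosphate buffer pH 7.3 with 150 mM NaCl, DTT, 0.01% Tween 20; 12 min RT. Binding inhibition seen as FP decrease.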
DNA Pol III inh: qHTS Assay for Inhibitors of DNA Polymerase III Holoenzyme System; actives 0.25% (n = 71,000); Potency, µM (doses to about 57.1 µM); AID 603, 2007; reconstituted DNA polymerase III holoenzyme replication, biochemical
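Reconstituted *E. coli* holoenzyme (0.35 nM Pol III, 1 nM beta, 154 nM SSB, 2 nM primase) was preincubated with compound for 15 min at RT. Synthesis on 1.4 nM ssM13Gori ran 35 min, then was stopped with PicoGreen/EDTA and read as dsDNA fluorescence.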
Hsp90 Hop PPI: qHTS Assay for Disrupters of an Hsp90 Co-Chaperone Interaction. actives 0.44% (n = 71,000). Hsp90 C-terminal peptide / TPR2A (Hop) interaction, human. AlphaScreen TPR2A-His6 binding biotin-Hsp90 C-terminal peptide. Potency, µM (top dose mostly 57 µM). AID 595, 2007; active = well fitted curve in either direction with a large enough effect; inconclusive = small, poorly fitted or top-dose-only effect, or another doubt
TsaE inh: qHTS Assay for Inhibitors of YjeE | tRNA threonylcarbamoyladenosine biosynthesis protein TsaE (Escherichia coli (strain … | purified YjeE enzyme, qHTS inhibition assay | Potency, µM | actives 0.05% (n = 71,000) | AID 605, 2007
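Purified YjeE (10 uM) with BODIPY Texas Red-labeled ADP probe (2 uM); compounds pin-transferred, 15 min at room temperature. Binding inhibition read as decreased fluorescence polarization; ADP titration as control.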
Tau fil binding: qHTS Assay for Tau Filament Binding; Microtubule-associated protein tau (Homo sapiens), P10636; Potency, µM (titrated, usually from 57.1 µM); AID 596, 2007; recombinant tau filaments, thioflavin S fluorescence, 15 h; filaments grown with octadecylsulfate alongside compound; actives 2% (n = 71,000);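 also: actives lower thioflavin S fluorescence by blocking filaments or displacing dye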
Target sequence (P10636 whole entry, looked up): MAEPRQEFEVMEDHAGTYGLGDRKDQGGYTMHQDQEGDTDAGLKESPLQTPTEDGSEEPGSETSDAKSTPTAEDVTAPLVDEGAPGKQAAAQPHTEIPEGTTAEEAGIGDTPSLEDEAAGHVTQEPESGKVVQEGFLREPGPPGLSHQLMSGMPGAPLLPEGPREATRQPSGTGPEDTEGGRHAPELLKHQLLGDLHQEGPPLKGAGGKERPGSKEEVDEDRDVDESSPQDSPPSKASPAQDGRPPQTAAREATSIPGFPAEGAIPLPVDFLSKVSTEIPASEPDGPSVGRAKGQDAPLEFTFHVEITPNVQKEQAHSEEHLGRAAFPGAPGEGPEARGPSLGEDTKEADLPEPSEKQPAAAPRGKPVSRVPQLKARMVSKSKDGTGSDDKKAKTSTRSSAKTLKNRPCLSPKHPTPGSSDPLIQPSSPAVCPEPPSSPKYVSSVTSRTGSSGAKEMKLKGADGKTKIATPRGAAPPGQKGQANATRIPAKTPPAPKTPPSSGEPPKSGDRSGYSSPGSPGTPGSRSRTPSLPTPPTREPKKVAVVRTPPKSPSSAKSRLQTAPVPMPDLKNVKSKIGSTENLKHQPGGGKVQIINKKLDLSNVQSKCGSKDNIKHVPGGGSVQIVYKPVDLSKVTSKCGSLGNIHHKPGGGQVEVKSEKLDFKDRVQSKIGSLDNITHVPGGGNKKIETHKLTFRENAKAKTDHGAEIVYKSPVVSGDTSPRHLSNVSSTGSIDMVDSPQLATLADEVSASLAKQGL
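His-tagged recombinant human tau (exons 2, 3 and 10 included), 1 uM, was induced to fibrillize by 30 uM sodium octadecylsulfate with compound present. After 15 h at 37 C, thioflavine S fluorescence (ex 450, em 510 nm) was read.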
BRCT PPI green: qHTS Assay for Inhibitors of BRCT-Phosphoprotein Interaction (Green Fluorophore) | Breast cancer type 1 susceptibility protein (Homo sapiens), P38398 | BRCA1 BRCT-phosphopeptide binding, green fluorescence polarization | Potency, µM (series often up to 76.9 µM), most hits filed as inhibitors | actives 0.05% (n = 75,000)
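Fluorescence polarization: His-tagged BRCT (~35 kDa BRCA1 C-terminus, 250 nM) bound to 100 nM fluorescein-labeled phosphorylated 10-aa BACH1 peptide, pH 7.3 phosphate buffer with DTT and Tween 20. Compounds incubated 12 min at room temperature; inhibition read as lowered polarization.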
Each line names hits and unclear results; the compound was inactive in the other large screens; ! = repeats disagree. Unless noted, calls follow the shape of the dose curve; as a rule, active = well fitted curve in the direction sought with a large enough effect; inconclusive = small, poorly fitted or top-dose-only effect, or another doubt; inactive = no such curve, though single readings can be large; an effect the other way counts as inactive or inconclusive.

CC(=O)N(C(C)=O)c1ccc2nc(C)[nH]c(=O)c2c1	none
O=C(Nc1ccc(N2CCN(C(=O)c3ccc(Cl)cc3)CC2)cc1)c1ccc(Br)o1	Tau fil binding 25µM
Cc1cc(Cl)cc2c1NC(=O)[C@]21[C@@H]2C(=O)N(Cc3ccccc3)C(=O)[C@@H]2[C@@H]2CCCN21	Tau fil binding 25µM
O=C(O)c1cc(=O)[nH]c(SCc2ccccc2)n1	none
COc1ccccc1Nc1nc(-c2cccs2)cs1	Tau fil binding 13µM
CC1CCC2C(=O)N3CCCC3C(=O)N2C1c1ccc(Br)cc1 (configuration not stated)	none (no result: DNA Pol III inh, Hsp90 Hop PPI, TsaE inh, Tau fil binding)
CCN(CC)Cc1cc(Nc2ccnc3cc(Cl)ccc23)ccc1O	Tau fil binding 3.2µM
O=c1c(-c2ccccc2)nc2cnc(N3CCNCC3)nc2n1Cc1cccs1	Tau fil binding 5µM
N=c1c(C(=O)NCc2ccco2)cc2c(=O)n3ccccc3nc2n1Cc1ccccc1	Tau fil binding inconclusive
CCOC(=O)c1cc(-c2ccc(N)cc2)sc1N	Tau fil binding 25µM
O=C(Nc1ccc(Nc2ccccc2)cc1)c1ccc(Br)o1	Tau fil binding 16µM
CN(C)c1ccc2nc3c(C(=O)O)cc(=O)c(O)c-3oc2c1	DNA Pol III inh 3.2µM
N#CC(CC(=O)O)=C(c1ccccc1)c1ccccc1	none
COc1ccc(OC)c(Nc2nc(-c3cccs3)cs2)c1	Tau fil binding 16µM
O=C(/C=C\c1ccc(O)c(O)c1)OCCc1ccccc1	Hsp90 Hop PPI inconclusive
C[C@@]12CCC(=O)C=C1CC[C@H]1[C@@H]2[C@@H](O)C[C@]2(C)[C@@H]1CC[C@@]2(O)C(=O)COC(=O)C1CCCC1	none
Clc1ccc(OCc2nc(-c3ccccn3)n[nH]2)cc1	Hsp90 Hop PPI 16µM
CN(C)c1ccc(-c2nc(Nc3ccncc3)c3ccccc3n2)cc1	Tau fil binding 10µM
N=C(N)SCc1cccc2c(=O)cc(-c3ccccc3)oc12	none
COc1ccccc1CNC(=O)c1ccc(CNc2c(N3CCCC3)c(=O)c2=O)cc1	none
CCOC(=O)CS(=O)(=O)c1nc(-c2ccccc2)cc(C(F)(F)F)n1	Tau fil binding 20µM
CC(C=O)Cc1ccc(C(C)(C)C)cc1 (configuration not stated)	none
CCN1CCC[C@@H]1CNC(=O)c1c(OC)ccc(I)c1O	none (no result: BRCT PPI red, BRCT PPI green)
Cc1ccc(S(=O)(=O)N(CC(=O)O)c2ccc(Cl)cc2)cc1	none (no result: DNA Pol III inh, Hsp90 Hop PPI, TsaE inh, Tau fil binding)
CC(=O)c1cccc(NC2c3ccccc3C(=O)N2Cc2ccc3c(c2)OCO3)c1 (configuration not stated)	none
Cc1cc(O)c(C(C)(C)C)cc1Sc1cc(C(C)(C)C)c(O)cc1C	Tau fil binding 20µM
COc1ccc2c(c1)CN([C@H](C)[C@@H]1CC[C@@H]3[C@H]4CC[C@H]5C[C@@H](O)CC[C@@]5(C)[C@H]4CC[C@]31C)CO2	none
ClCCl	none
CC(Oc1ccc(Cl)cc1Cl)c1nc(-c2ccccn2)no1 (configuration not stated)	none
CNc1nc(-c2ccc3c(c2)OCO3)nc2ccccc12	none
S=C(c1ccc(N2CCOCC2)cc1)N1CCOCC1	none
COCC(=O)NCc1ccc2c(c1)OCO2	none
Cc1nc(NCc2ccccc2)[nH]c(=O)c1CCC(C)C	Tau fil binding 16µM
CC(=O)OC1CC(C)OC(C)O1 (configuration not stated)	none
CCOC(=O)c1[nH]c2ccc(C)cc2c1NC(=O)CN1CCCCC1	none
O=C(O)[C@@H]1[C@@H](C(=O)Nc2ccccc2)[C@@H]2C=C[C@@H]1O2	none
O=C(NCCN1CCOCC1)c1ccc(Cc2nc3ccccc3[nH]2)cc1	none (no result: DNA Pol III inh, Hsp90 Hop PPI, TsaE inh, Tau fil binding)
CCN1CCCC1Cn1c(-c2ccccc2)nc2c(NCCOC)nc(C)nc21 (configuration not stated)	none
O=C(Nc1ccc2c(c1)OCO2)C1CCN(S(=O)(=O)c2cccs2)CC1	Tau fil binding 13µM
Oc1[nH]c2ccccc2c1/C=N/c1nccs1	Tau fil binding 13µM
Cc1ccc(CO)cc1	none
Cn1c(=O)c2ncn(CC(=O)Nc3ccc4c5c(cccc35)CC4)c2n(C)c1=O	Tau fil binding 13µM
CNC(=O)[C@@H]1O[C@@H](n2cnc3c(N)ncnc32)[C@@H](O)[C@H]1O	Hsp90 Hop PPI inconclusive
O=C1CCCC2=C1C(c1ccco1)Nc1ccc3ccccc3c12 (configuration not stated)	DNA Pol III inh 25µM, Tau fil binding 13µM
O=C(Nc1ccc(N2CCN(c3ccc(O)cc3)CC2)cc1)Oc1ccccc1	Tau fil binding 2µM
COc1ccc2c(c1)CCc1c(-c3noc4c3CCc3cc(OC)ccc3-4)noc1-2	none
Nc1ccc(N2CCCCCC2)cc1	Hsp90 Hop PPI inconclusive, Tau fil binding 10µM
CC(C)(C)c1ccccc1NC(=O)c1ccco1	none
O=C(O)Cn1c(=O)oc2cc(S(=O)(=O)NC3CCCCC3)ccc21	none
CC(C)=C[C@H]1[C@@H](COC(=O)c2ccccc2Cl)C1(C)C	none
CN1CCN(C(=S)c2ccc(N(C)C)cc2)CC1	none
O=C(CSc1nnc(CNC(=O)c2ccccc2F)o1)c1ccc(Cl)cc1	Tau fil binding 32µM
CNc1ccccc1C(C)(C)c1cc(-c2ccco2)n[nH]1	Hsp90 Hop PPI inconclusive, Tau fil binding 32µM
O=C(O)c1cn[nH]c1-n1cnnn1	Hsp90 Hop PPI 25µM
CC(C)c1ccc2oc(-c3cc(N)ccc3O)nc2c1	Tau fil binding 3.2µM
CC(C)C[C@H](NC(=O)[C@@H](O)[C@@H](N)Cc1ccccc1)C(=O)O	none
COc1cc(/C=C/C(=O)c2cccs2)cc(OC)c1OC	none (no result: DNA Pol III inh, Hsp90 Hop PPI, TsaE inh, Tau fil binding)
CCCC(=O)Nc1ncnc2c1ncn2C1OC2COP(=O)(O)OC2C1OC(=O)CCC (configuration not stated)	none (no result: DNA Pol III inh, Hsp90 Hop PPI, TsaE inh, Tau fil binding)
O=C(CSc1ccc2nnc(-c3ccccc3)n2n1)N1CCN(c2ccccc2)CC1	Tau fil binding 1.6µM
CCCCC(CC)COC(=O)C(C#N)=C(c1ccccc1)c1ccccc1 (configuration not stated)	Hsp90 Hop PPI inconclusive, Tau fil binding 32µM
CC1=NN(C(=O)c2ccncc2)C(=O)[C@@H]1N=Nc1ccc2ccccc2c1	Tau fil binding 1.6µM

Bioassay records (PubChem BioAssay)
